In PubChem BioAssay AID1117319 (Southern Research Institute, 2015):
Out of some 260,000 compounds screened, about 1,500 (0.58%) were called active. Inconclusive results (about 5%) are left out.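 The calls were made as follows: active = inhibition above a set limit at one or more doses, reproduced on every date tested; inconclusive = results disagree between test dates, or hit never tested in dose response; inactive = the rest.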 These entries were drawn from the full list. Measured potencies and affinities stand elsewhere.

The compounds below were run against Virion infectivity factor (Human immunodeficiency virus type 1 group M subtype B (isolate BH10)) + Virion infectivity factor (Human immunodeficiency virus type 1 group M subtype B (isolate BRU/LAI)) + Virion infectivity factor (Human immunodeficiency virus type 1 group M subtype B (isolate PCV12)) + Virion infectivity factor (Human immunodeficiency virus type 1 group M subtype B (isolate HXB2)) + DNA dC->dU-editing enzyme APOBEC-3G (Homo sapiens) (UniProt P69720+P69721+P69722+P69723+Q9HC16) (assay: HIV-1 Vif–A3G interaction blockers – biochemical, TR-FRET, GST-Vif 1-94, biotin-A3G peptide, dose response retest, primary screen (AID 1117319;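 also: Vif residues 1-94 fused to GST binding biotinylated APOBEC3G peptide 110-148; 0% = full assay without inhibitor and 100% = GST in place of GST-Vif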)). Details: TR-FRET GST-Vif / biotin-A3G peptide binding; hits give high values.

inhibition, inactive:
Cc1ccc(CN2CCSc3ccc(C(=O)NCc4cccnc4)cc32)cc1 -7.4%, COc1ccc(C(=O)/C=C2/C(=O)Nc3ccccc32)cc1 11.7%, Cc1[nH]n(-c2ccccc2)c(=O)c1/C=C1\C=NN=C1c1ccccc1 -6.22%, COC(=O)c1c(NC(=O)c2nc3nc(C)cc(C(F)F)n3n2)sc2c1CCC2 -2.56%, CCN(CC)C(=O)c1sc(NC(=O)C(Sc2ccccc2)c2ccccc2)c(C(=O)OC(C)C)c1C (stereo not given) -1.62%, S=c1[nH]nc(-c2cccnc2)n1/N=C/c1ccco1 3.51%, C(/C=C/c1ccco1)=N/N1CCN(c2ccccc2)CC1 18.8%, C(=C\c1ccccc1)/C=N/n1cnnc1 17.7%, Cc1cccc(-c2n[nH]c(=S)n2/N=C/c2ccco2)c1 -4.06%, CC(/C=N/n1c(-c2ccccc2)n[nH]c1=S)=C\c1ccco1 29%, CC(/C=N/n1c(-c2ccc(Cl)cc2)n[nH]c1=S)=C\c1ccco1 27.8%, S=c1[nH]nc(-c2cccnc2)n1/N=C/C=C/c1ccccc1 32.9%, Cc1cc(-c2n[nH]c(=S)n2/N=C/c2ccc(C)o2)n[nH]1 27.9%, O=C(COC(=O)Cn1cnc2ccccc21)Nc1ccc(F)c(F)c1 -4.98%, C=CCSc1nnc(CNC(=O)c2ccccc2C)n1C(C)C 4.54%, CC(NC(=O)C(=S)N1CCN(C)CC1)c1ccccc1 (stereo not given) 0.7%, C=CCN1/C(=C2/SC(=S)N(C)C2=O)Sc2ccccc21 11.3%, CCc1noc(C)c1C(=O)OC(C)C(=O)Nc1ccccc1OC (stereo not given) 3.88%, COc1cccc(-c2nn(C)c3sc(C(=O)NCc4ccc5c(c4)OCO5)cc23)c1 -2.11%, Cn1nc(-c2ccccc2F)c2cc(C(=O)Nc3ccc4c(c3)OCCO4)sc21 -1.77%, Cc1nn(CC(=O)NC2CCS(=O)(=O)C2)c(C)c1[N+](=O)[O-] (stereo not given) -7.13%, Cc1cc(S(=O)(=O)N2CCOCC2)ccc1OCC(=O)N1CCCCC1 25.7%, CCc1cccc(NC(=O)CCNS(=O)(=O)c2cccc3nonc23)c1 9.44%, Cc1ccc(NC(=O)CCNS(=O)(=O)c2cccc3nonc23)cc1 2.21%, CC(C)Cn1c2c(c(=O)[nH]c1=O)C(NS(=O)(=O)c1ccc(Cl)cc1)(C(F)(F)F)C(=O)N2 (stereo not given) -5.6%, COc1cccc(C(=S)N2CCCC2)c1OC 0.47%, O=C1C2CCCN2C(=O)N1CCCN1CCN(c2ccc([N+](=O)[O-])cc2)CC1 (stereo not given) -0.31%, O=C1C2CCCN2C(=O)N1CCCCN1CCN(c2ccc(F)cc2)CC1 (stereo not given) -0.87%, COc1cccc(-n2nc(C(N)=O)c(O)cc2=O)c1 -7.89%, CC(=O)NNc1ncnc2ccccc12 16%, O=C(O)CCC(=O)NNc1ncnc2ccccc12 -0.06%, Cc1cc(N/N=C/c2ccncc2)nc2ccccc12 8.69%, COC(=O)CC1SC(=O)NC1=Nc1ccc(C)cc1 (stereo not given) 19.1%, CCCCn1c(N)c(N(CCOC)C(=O)c2ccc(OCc3c(C)noc3C)cc2)c(=O)[nH]c1=O 5.41%, O=C(CSc1ncnc2sccc12)Nc1ccccc1 -6.5%, O=C(CSc1ncnc2sccc12)Nc1ccccc1F -5.44%, Cc1ccc2c(c1)C(c1ccccc1)CC(=O)O2 (stereo not given) -9.94%, Nn1c(SCC(=O)Nc2ccc3c(c2)OCO3)nnc1C(F)(F)F 1.55%, O=C(O)CSc1nnc(-c2ccncc2)n1C1CCCCC1 -0.35%, Cn1c(SCCC#N)nnc1-c1ccc(F)cc1 11.1%, C/C(=C\C(=O)c1ccc(C)cc1)Nc1ccc(N2CCOCC2)cc1 11.1%, COc1ccc2nc(C)cc(Nc3ccccc3OC)c2c1 -8.19%, Cc1cccc(S(=O)(=O)c2c(C)cc(C)nc2Cl)c1 -4.17%, COc1ccc(CN2CCN(c3nc4ccccc4s3)CC2)cc1 -11.5%, Cc1ccc(CN(Cc2ccccc2)C(=S)Nc2ccccc2C)o1 13.2%, CC(=O)N(C)/C=C1\Sc2ccccc2C1=O 1.33%, CN(C)/C=C1/Sc2ccccc2C1=O -7.14%, CCOC(=O)C(CC(=O)O)N1CCCCC1 (stereo not given) -2.07%, Cc1ccc(C(=O)Nc2ccc(CC(=O)O)cc2)o1 1.07%, Cc1ccc(C(=O)Nc2ccc(F)cc2)o1 -0.54%, COc1ccc(N/C=C/C(=O)C(C)(C)C)cc1 -3.89%, CCOC(=O)c1ccc(N/C=C/C(=O)C(C)(C)C)cc1 5.83%, CCN(CC(=O)Nc1c(F)cccc1F)C(=O)C1CC(=O)N(CCc2ccccc2)C1 (stereo not given) 5.22%, CN(CCC#N)C(=O)CC1(Cc2ccccc2)CCOC(C)(C)C1 (stereo not given) -1.26%, Cc1cccc(Nc2c([N+](=O)[O-])ccc3nonc23)c1C -5.88%, Cc1cc(C)cc(NC2=NCC(=O)N2Cc2ccccc2)c1 2.08%, CCOCCCNC(=O)Cn1cnc2c(cnn2-c2ccc(F)cc2)c1=O -2.53%, Cc1ccccc1N(C=O)c1ccccc1C -8.26%, COc1cccc(OCCNS(=O)(=O)c2cccc([N+](=O)[O-])c2)c1 -4.86%, Oc1c(CN2CCOCC2)cc(COCc2ccccc2)c2cccnc12 29.4%, Oc1c(Cl)cc(CN2CCCCC2)c2cccnc12 10.4%, Cc1ccc([N+](=O)[O-])c2cccnc12 1.02%, O=[N+]([O-])c1cc(Cl)c2cccnc2c1O -6.11%, CCOc1cccc(CN2CCN(c3cccc(C(F)(F)F)c3)CC2)c1O 28.2%, O=[N+]([O-])c1cc(CN2CCN(c3ccccc3)CC2)c(O)c2ncccc12 12.7%, O=[N+]([O-])c1ccc(O)c2cccnc12 -6.29%, O=[N+]([O-])c1cc(F)c2cccnc2c1O 18.9%, CCOC(=O)c1cc(-c2cccs2)[nH]n1 3.68%, O=C1C(c2ccccc2)c2ccccc2N1Cc1ccccc1 (stereo not given) -2.08%, CCOc1ccc(OCCn2ccnc2)cc1 -0.21%, Cc1nc2ccc(NS(=O)(=O)c3cccc([N+](=O)[O-])c3)cc2s1 -2.07%, COCCNC(=O)Nc1ccc2nc(-c3cccs3)c(-c3cccs3)nc2c1 13.9%, O=C(Nc1ccc2nsnc2c1)NC1CCCCC1 -12.3%, COCCNC(=O)Nc1ccc2nc(C)sc2c1 3.2%, O=C(NCCO)Nc1ccc2nsnc2c1 13.2%, Cc1nc2ccc(NC(=O)NCCCO)cc2s1 -2.1%, OCCCNC(=S)Nc1ccc2nc(-c3ccccn3)c(-c3ccccn3)nc2c1 16.7%, O=C(Nc1ccc(N2CCOCC2)cc1)Nc1ccc2nc(-c3ccco3)c(-c3ccco3)nc2c1 16%, O=C(Nc1ccc2nc(-c3cccs3)c(-c3cccs3)nc2c1)NC1CC1 -3.31%, COc1cc2[nH]c(=O)c(C(=O)NCc3ccc(C)cc3)c(O)c2cc1OC -8.1%, O=C1NC[C@H](c2ccccc2)N(CCc2cc(C(F)(F)F)cc(C(F)(F)F)c2)C1=O -3.13%, COC(=O)c1sc2nc(C)c([N+](=O)[O-])c(C)c2c1N 6.2%, CC(C)c1nnc(NC(=O)CC(=O)Nc2ccccc2C(=O)O)s1 15.4%, CCOC(=O)c1c(NC(=O)COC(=O)CCOc2ccc(OCC)cc2)sc(C(=O)N(C)C)c1C -2.2%, Cc1nc(CC(=O)Nc2nccs2)cs1 -1.06%, COC(=O)C1=C(C(=O)OC)[C@@H]2Nc3ccccc3[C@@]23C[C@@H](C(=O)OC)N=C3N1 0.57%, CN(CC(=O)Nc1ccccc1N1CCOCC1)S(=O)(=O)c1ccc(F)cc1 4.33%, O=C(c1ccc(Cl)cc1)c1cnc(-c2ccc(Cl)cc2)s1 -4.73%, O=C(CCCCl)Nc1c2c(nn1-c1ccccc1)CSC2 -3.73%, Cc1cc2nc(C3CCN(Cc4nnnn4Cc4cccs4)CC3)[nH]c2cc1C 1.05%, COC(=O)C1CC(c2ccccc2)N(c2ccccc2)O1 (stereo not given) -1.63%, CS(=O)(=O)N1CCCC(C(=O)NCCCN2CCN(Cc3ccccc3)CC2)C1 (stereo not given) 8.72%, CS(=O)(=O)N1CCCC(C(=O)NCCN2CCC(Cc3ccccc3)CC2)C1 (stereo not given) -4.71%, COc1ccccc1/C=C/C(=O)OCC(=O)Nc1ccccc1Sc1ccccc1 -5.26%, Cc1cc(C(=O)N(C)Cc2c(F)cccc2Cl)c2ccccc2n1 -2.57%, Cc1ccc(S(=O)(=O)CCC(=O)OCc2cc(C)ccc2C)cc1 4.12%, Cc1cc(C(=O)CSc2ncccn2)c(C)n1Cc1ccco1 -2.83%, CCn1c(C)cc(C(=O)CSc2nnc(-c3ccco3)o2)c1C 6.55%, COc1cccc(/C=C/C(=O)OCC(=O)Nc2cc(S(=O)(=O)N3CCOCC3)ccc2C)c1 -9.36%, CCN(CC(=O)NCc1cccs1)C(=O)c1ccc(S(=O)(=O)Nc2ccccc2Cl)cc1 1.56%
